# Measurements: PubChem BioAssay (EPA / NIEHS)
# Results filed as inconclusive are left out. The source made the active and inactive calls. The calls were made as follows, unless noted: active = hit-call score of the fitted dose curve at least 0.9, where 1 is the maximum; inconclusive = response in the unintended direction; inactive = score below 0.9.
# Experiments:
# [1] = CEETOX_H295R_MTT_cell_viability: Viability Assessment in the CeeTox HT-H295R MTT Assay (AID 2283718; active = hit-call score of the fitted dose curve at least 0.9, where 1 is the maximum; inactive = score below 0.9)
# Method in brief: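 Human H295R adrenal cells, prestimulated 48 h with 10 uM forskolin, were exposed 48 h to chemicals in 0.1% DMSO. Viability was measured in the same wells by MTT (0.5 mg/ml, 4 h, 37 C), absorbance 570/650 nm, as percent of controls.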
# [2] = Tanguay_ZF_120hpf_ActivityScore_legacy: (Legacy) Oregon State University Tanguay Lab 120 Hour Post-fertilization zebrafish Assay Score for Activity (AID 2283742)
# Method in brief: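 Dechorionated 5D embryos, one per well, static exposure 6–120 hpf, 28C, sealed and dark; final DMSO 0.64% (vol/vol). Brightfield binary scoring of mortality plus 18 endpoints; gain-of-signal fit versus DMSO baseline.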
# [3] = target: Luciferin 4-monooxygenase (Photinus pyralis) (UniProt P08659); test: CCTE_Simmons_QuantiLum_inhib_2: CCTE's Firefly Luciferase Inhibition Assay, Simmons Lab (AID 2283767);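 as to AC50: potency for inhibitors that lower luciferase luminescence relative to DMSO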
# Method in brief: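 Cell-free QuantiLum luciferase, 5 ng/well; compounds 5 nM–87.5 uM final, 8 conc, 0.5% DMSO; 30 min, 37C, dark. Detection reagent (150 uM D-luciferin, 147 uM dATP, CoA, DTT, pH 7.8 final) injected per well, kinetic luminescence. Triplicate biological replicates.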
# [4] = ACEA_AR_agonist_AUC_viability: ACEA Biosciences xCELLigence Real-Time Cell Analysis on Androgen Receptor Agonism for Viability (AID 2283775);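 as to AC50: viability read 80 hours after compound addition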
# Method in brief: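 Viability endpoint from xCELLigence impedance in 22Rv1 prostate cells at 80 h. Eight-point series, 100 uM maximum final.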
# [5] = STM_H9_CystineISnorm_perc: Stemina devTOX quickPredict H9 human embryonic stem cell (hESC)-based Assay for Cystine (CYSS) Metabolite Biomarker, Normalized (AID 2283713; active = hit-call score of the fitted dose curve at least 0.9, where 1 is the maximum; inactive = score below 0.9)
# Method in brief: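 UPLC-HRMS read-out: endogenous cystine peak area in spent medium, normalized to isotope-labeled internal standard and to median of 0.1% DMSO controls. Pluripotent H9 cells, 72h exposure, daily medium/compound replenishment; medium from last 24h sampled.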
# [6] = STM_H9_OrnCyssISnorm_ratio: Stemina devTOX quickPredict H9 human embryonic stem cell (hESC)-based Assay for Ornithine (ORN):Cystine (CYSS) Ratio (AID 2283714)
# Method in brief: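 UPLC-HRMS of spent media: ORN/CYSS ratio of internal-standard-normalized percentages, DMSO (0.1%) baseline. Pluripotent H9 hESCs, 72h exposure, daily re-dosing with fresh media; last 24h media collected.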
# [7] = tested on: zebrafish Androgen Receptor (AR), gene 100005148; test: ATG_zfAR_XSP1: Attagene TRANS-FACTORIAL Multi-Species (XSP1) HepG2 Assay for zebrafish Androgen Receptor (AR) (AID 2283771)
# Method in brief: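 Gain-of-signal versus DMSO was measured as reporter transcripts quantified by RT-PCR, fluorescent labelling and capillary electrophoresis after 24 h chemical exposure. The cells were HepG2 expressing a chimeric zebrafish AR-GAL4, co-stimulated with 3 nM 6-alpha-fluorotestosterone.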
# [8] = tested on: zebrafish Estrogen Receptor (ESR2B), gene 317733; test: ATG_zfER2b_XSP1: Attagene TRANS-FACTORIAL Multi-Species (XSP1) HepG2 Assay for zebrafish Estrogen Receptor (ESR2B) (AID 2283773)
# Method in brief: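 Multiplexed TRANS format in transfected HepG2 liver cells, chimeric NR-Gal4 from zebrafish ESR2B. 24 h dosing; medium contains 3 nM 6-alpha-fluorotestosterone. mRNA induction by RT-PCR/CE, positive direction vs DMSO.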
# [9] = ArunA_CellTiter_hNC: Viability Assessment in the ArunA Biomedical's Oris Neural Crest (hNC) Cell Migration Assay (AID 2283752)
# Method in brief: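 hNC cells (H9 ESC-derived), 60,000/well, Matrigel, LIF + bFGF medium; 16 h 37C attachment; 72 h compound in test medium; CellTiter Aqueous One read-out; loss-of-signal vs DMSO baseline.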
# [10] = ArunA_CellTiter_hNP: Viability Assessment in the ArunA Biomedical's Oris Neural Crest (hNC) Cell Migration Assay (AID 2283753)
# Method in brief: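 Viability read with CellTiter 96 Aqueous One after 72 h chemical exposure of human hNP1 neuroprogenitors, which were plated on Matrigel in LIF/bFGF medium 16 h beforehand. Endpoint fitted in positive direction relative to DMSO.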
# [11] = ArunA_NOG_NucleusCount: ArunA Biomedical's Neurite Outgrowth (NOG) Assay for Nucleus Count (AID 2283756)
# Method in brief: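 Viable neuron count, from Hoechst nuclei passing size and intensity gates, imaged at 20x on differentiated H9-derived human neurons. Exposure lasted 48 h from seeding; activity was scored relative to DMSO.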
# [12] = ArunA_NOG_NeuriteLength: ArunA Biomedical's Neurite Outgrowth (NOG) Assay for Neurite Length (AID 2283757)
# Method in brief: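 Total neurite length per neuron, from traced βIII-tubulin-labelled processes longer than 10 um on viable Hoechst-gated cells, was scored as decrease from DMSO. Cells were hESC (H9)-derived neurons given 48 h chemical exposure immediately after seeding.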
# [13] = ArunA_NOG_NeuritesPerNeuron: ArunA Biomedical's Neurite Outgrowth (NOG) Assay for Neurites Per Neuron (AID 2283758)
# Method in brief: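 Differentiated human H9-derived neurons exposed to chemicals for 48 h from seeding, then stained with Hoechst and βIII-tubulin/DyLight 488. Automated imaging counted neurites (processes >10 um) per valid neuron; loss of signal versus DMSO scored.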
# [14] = ArunA_NOG_BranchPointsPerNeurite: ArunA Biomedical's Neurite Outgrowth (NOG) Assay for Branch Points Per Neurite (AID 2283759)
# Method in brief: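 Automated image analysis traced neurites (processes >10 um) from valid cell bodies after Hoechst and βIII-tubulin staining. hNN cells from H9 embryonic stem cells, 48 h exposure. Fitted bidirectionally against DMSO.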
# [15] = ArunA_Migration_hNC: ArunA Biomedical's Oris Neural Crest (hNC) Cell Migration Assay (AID 2283755)
# Method in brief: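 Calcein-AM fluorescence (ex494 nm/em 517 nm) in the stopper-defined detection zone quantifies migration of hNC cells after 72 h chemical exposure; 60,000 cells/well plated on Matrigel with LIF and bFGF, 16 h pre-incubation. DMSO baseline.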
# [16] = ACEA_AR_antagonist_AUC_viability: ACEA Biosciences xCELLigence Real-Time Cell Analysis on Androgen Receptor Antagonism for Viability (AID 2283776);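 also: 22Rv1 human prostate cancer cells growing on impedance electrode plates; area under impedance growth curve at 80 h after dosing as viability; hits lower the growth signal relative to DMSO meaning cytotoxicity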
# Method in brief: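 Impedance read-out (RT-CES): area under growth curve at 80 h post-dose, loss of signal scored vs DMSO baseline. 22Rv1 cells; 8-pt 1:4 series, top 100 uM final, ≤0.5% DMSO; biological duplicate.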
# [17] = tested on: Thyroperoxidase (TPO), gene 445522; test: CCTE_Simmons_GUA_TPO: CCTE's Guaiacol Assay for Thyroperoxidase (TPO) Inhibition, Simmons Lab (AID 2283750)
# Method in brief: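 Porcine thyroid microsomes (25 ug) in 200mM potassium phosphate, preincubated 30 s at 37C with compound (8 concentrations, 5 nM–87.5 uM) and 35mM guaiacol; 1mM H2O2 starts reaction. Absorbance change at 450nm over first 80 s; loss of signal versus DMSO, three replicates.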
# [18] = ArunA_Migration_hNP: ArunA Biomedical's Oris Neuroprogenitor (hNP) Cell Migration Assay (AID 2283754)
# Method in brief: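 Readout is calcein-AM fluorescence (ex494/em517) of cells migrating into the detection zone, relative to DMSO. hNP1 cells (H9-derived) grown on Matrigel behind stoppers 16 h, then stoppers pulled and chemical applied 72 h; cytochalasin D as control.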
# Chain of Luciferin 4-monooxygenase (Photinus pyralis) (P08659 whole entry, looked up): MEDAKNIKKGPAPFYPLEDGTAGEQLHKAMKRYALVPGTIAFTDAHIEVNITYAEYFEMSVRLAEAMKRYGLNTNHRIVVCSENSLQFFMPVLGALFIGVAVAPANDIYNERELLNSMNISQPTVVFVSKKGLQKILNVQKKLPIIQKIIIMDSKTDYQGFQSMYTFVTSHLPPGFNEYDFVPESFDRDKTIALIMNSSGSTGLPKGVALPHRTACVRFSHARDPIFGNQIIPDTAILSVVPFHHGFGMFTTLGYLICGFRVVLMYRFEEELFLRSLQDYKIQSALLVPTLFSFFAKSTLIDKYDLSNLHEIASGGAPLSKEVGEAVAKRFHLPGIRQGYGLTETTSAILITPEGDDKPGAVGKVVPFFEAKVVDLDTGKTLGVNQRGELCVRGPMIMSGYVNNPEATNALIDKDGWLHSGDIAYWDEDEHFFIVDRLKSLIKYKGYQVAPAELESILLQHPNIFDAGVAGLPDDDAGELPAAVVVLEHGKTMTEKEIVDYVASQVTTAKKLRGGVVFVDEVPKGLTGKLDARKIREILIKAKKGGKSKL
compound,measurement,setting,value
CCn1nc(C)c2c1C(=O)NCC(c1ccc(O)cc1)=N2,outcome,[1],inactive
same,outcome,[2],inactive
same,AC50,[3],15.8 µM (active)
same,AC50,[4],25.8 µM (active)
CCCCCOC(C)=O,outcome,[2],inactive
CC(C)C(=O)Nc1ccc([N+](=O)[O-])c(C(F)(F)F)c1,AC50,[5],31.6 µM (active)
same,AC50,[6],50 µM (active)
same,outcome,[2],inactive
same,outcome,[7],inactive
same,outcome,[8],inactive
same,AC50,[4],55.2 µM (active)
CCOc1ccc2[nH]cc(C(=O)NCc3ccccc3)c(=O)c2n1,outcome,[1],inactive
same,AC50,[4],26.1 µM (active)
CCCC(CCC)C(=O)O,AC50,[5],242 µM (active)
same,AC50,[6],293 µM (active)
same,outcome,[2],inactive
same,outcome,[9],inactive
same,outcome,[10],inactive
same,AC50,[11],82.6 µM (active)
same,AC50,[12],77.4 µM (active)
same,AC50,[13],91.1 µM (active)
same,AC50,[14],69.6 µM (active)
same,outcome,[4],inactive
OCc1c[nH]c2ccccc12,outcome,[1],inactive
O=S1(=O)CCCO1,AC50,[5],83 µM (active)
same,AC50,[6],78.2 µM (active)
same,outcome,[2],inactive
same,outcome,[3],inactive
same,outcome,[4],inactive
CCCCCCCCCC,outcome,[5],inactive
same,outcome,[2],inactive
same,outcome,[9],inactive
same,outcome,[15],inactive
same,outcome,[11],inactive
NC(=O)NN=Cc1ccc([N+](=O)[O-])o1,outcome,[5],inactive
same,AC50,[6],2.42 µM (active)
same,outcome,[2],inactive
c1ccc2c(c1)-c1cccc3c1c-2cc1ccccc13,outcome,[1],inactive
same,outcome,[2],inactive
same,AC50,[4],36.5 µM (active)
Cc1ncc([C@@H](CCCCCCc2ccc3c(n2)NCCC3)CC(=O)O)cn1,AC50,[5],0.0101 µM (active)
same,AC50,[6],0.0104 µM (active)
same,outcome,[1],inactive
same,outcome,[2],inactive
same,AC50,[4],0.00386 µM (active)
CCCCC(CC)C(=O)OCCOCCOCCOC(=O)C(CC)CCCC (configuration not stated),outcome,[1],inactive
same,outcome,[2],inactive
same,AC50,[4],50 µM (active)
same,AC50,[16],50 µM (active)
C[C@@H](Oc1ccc(CNC(=O)c2cccnc2Oc2ccc3c(c2)OCO3)c(F)c1)C(=O)O,outcome,[1],inactive
same,outcome,[2],inactive
same,outcome,[17],inactive
same,outcome,[3],inactive
CC1(C)C(=O)N(Cl)C(=O)N1Cl,outcome,[2],inactive
Cn1cc[nH]c1=S,AC50,[5],37.7 µM (active)
same,outcome,[18],inactive
same,outcome,[15],inactive
same,AC50,[11],5.5 µM (active)
same,AC50,[12],6.43 µM (active)
same,AC50,[13],5.75 µM (active)
same,AC50,[14],7.98 µM (active)
same,outcome,[3],inactive
